Results as given in PubChem BioAssay (NCATS).
Results filed as inconclusive are left out. Where a call stands in place of a potency, no number is given. Activity calls are given as the source filed them. Calls come from the whole dose curve; as a rule, active = well fitted inhibition curve with a large enough effect; inconclusive = small, poorly fitted or top-dose-only effect; inactive = flat fitted curve, though single readings scatter.

Tests used:
Assay in all cases: qHTS profiling for inhibitors of Plasmodium falciparum proliferation (AID 504749); note: nearly all actives have a fitted effect of over 60% in size
Conditions in all cases: P. falciparum in erythrocytes, SYBR Green DNA, 72 h; series mostly up to 28.7 µM
[1] = system: P93_24
In short: (§1)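 SYBR Green fluorescence of parasite DNA, read after lysis and overnight dark incubation, measured growth over 72 h in erythrocyte culture at 0.3% parasitemia and 2.5% hematocrit. Data normalised to DMSO and 0.29 uM artemisinin, with plate-drift correction.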

[2] = system: P94_40
In short: as §1

[3] = system: PAD
In short: as §1

[4] = system: PC15
In short: as §1

[5] = system: PC26
In short: as §1

[6] = system: PC49
In short: as §1

[7] = system: SC27B
In short: as §1

[8] = system: TAB109
In short: as §1

[9] = system: TAB113
In short: as §1

[10] = system: TAB165
In short: as §1
Potency is the fitted concentration of half-maximal effect.

Row | Compound | Potency [1] | Potency [2] | Potency [3] | Potency [4] | Potency [5] | Potency [6] | Potency [7] | Potency [8] | Potency [9] | Potency [10]
1 | CC(=O)Nc1ncc([N+](=O)[O-])s1 | inactive | inactive | inactive | inactive | inactive | inactive | inactive | inactive | inactive | inactive
2 | CCCc1ncc(C[n+]2ccccc2C)c(N)n1 | inactive | inactive | inactive | inactive | inactive | inactive | inactive | inactive | inactive | inactive
3 | CNCCc1ccccn1 | inactive | inactive | inactive | inactive | inactive | inactive | inactive | inactive | inactive | inactive
4 | c1ccc(-c2nc[nH]c2-c2ccccc2)cc1 | inactive | inactive | inactive | inactive | inactive | inactive | inactive | inactive | inactive | inactive
5 | C[N+]1(CC2COC(c3ccccc3)(C3CCCCC3)O2)CCCCC1 (stereo not drawn) | 6.31 µM (active) | 4.47 µM (active) | 5.01 µM (active) | 5.62 µM (active) | 4.26 µM (active) | 6.31 µM (active) | 7.08 µM (active) | 6.31 µM (active) | 5.01 µM (active) | 5.01 µM (active)
6 | CC1=C(C(=O)O)N2C(=O)[C@@H](NC(=O)[C@H](N)c3ccccc3)[C@H]2SC1 | inactive | inactive | inactive | inactive | inactive | inactive | inactive | inactive | inactive | inactive
7 | CC(C)Cc1ccc(CC(=O)O)cc1 | inactive | inactive | inactive | inactive | inactive | inactive | inactive | inactive | inactive | inactive
8 | Cc1cc(NS(=O)(=O)c2ccc(N)cc2)nc(C)n1 | inactive | inactive | inactive | inactive | inactive | inactive | inactive | inactive | inactive | inactive
9 | CCCN(CCc1cccs1)[C@H]1CCc2c(O)cccc2C1 | 6.31 µM (active) | 4.47 µM (active) | 3.16 µM (active) | 6.31 µM (active) | 6.75 µM (active) | 11.2 µM (active) | 4.47 µM (active) | 7.08 µM (active) | 4.47 µM (active) | 4.47 µM (active)
10 | CCCCCCCCCCCCCCCCO | inactive | inactive | inactive | inactive | inactive | inactive | inactive | inactive | inactive | inactive
11 | CCOC(=O)C(C#N)=C(c1ccccc1)c1ccccc1 | inactive | inactive | inactive | inactive | inactive | inactive | inactive | inactive | inactive | inactive
12 | O=C(O)CCNC(=O)c1ccccc1 | inactive | inactive | inactive | inactive | inactive | inactive | inactive | inactive | inactive | inactive
13 | CCCCCCCCCCCCCC[N+](C)(C)Cc1ccccc1 | 7.94 µM (active) | 6.31 µM (active) | 11.2 µM (active) | 6.31 µM (active) | 5.36 µM (active) | 7.94 µM (active) | 7.94 µM (active) | 7.94 µM (active) | 6.31 µM (active) | 5.62 µM (active)
14 | CCN1/C(=C/C=C/c2sc3ccccc3[n+]2CC)Sc2ccccc21 | 0.112 µM (active) | 0.112 µM (active) | 0.282 µM (active) | 0.316 µM (active) | 0.849 µM (active) | 1.12 µM (active) | 0.282 µM (active) | 0.141 µM (active) | 0.141 µM (active) | 0.141 µM (active)
15 | NS(=O)(=O)c1cc(C(=O)O)cc(N2CCCC2)c1Oc1ccccc1 | inactive | inactive | inactive | inactive | inactive | inactive | inactive | inactive | inactive | inactive
16 | C=C[C@@]1(C)CC(=O)[C@]2(O)[C@@]3(C)[C@@H](O)CCC(C)(C)[C@@H]3[C@H](O)[C@H](OC(C)=O)[C@@]2(C)O1 | inactive | inactive | inactive | inactive | inactive | inactive | inactive | inactive | inactive | inactive
17 | C#C[C@]1(O)CC[C@H]2[C@@H]3CCc4cc(OC)ccc4[C@H]3CC[C@@]21C | inactive | inactive | inactive | inactive | inactive | inactive | inactive | inactive | inactive | inactive
18 | CCCCNc1ccc(C(=O)OCCOCCOCCOCCOCCOCCOCCOCCOCCOC)cc1 | inactive | inactive | inactive | inactive | inactive | inactive | inactive | inactive | inactive | 
19 | CCCCc1cc2ccccc2c(OCCN(C)C)n1 | inactive | inactive | inactive | inactive | inactive | inactive | inactive | inactive | inactive | inactive
20 | COc1cc(NS(=O)(=O)c2ccc(N)cc2)ncn1 | inactive | inactive | inactive | inactive | inactive | inactive | inactive | inactive | inactive | inactive
21 | Cc1ccc(O)c([C@H](CCN(C(C)C)C(C)C)c2ccccc2)c1 | 4.47 µM (active) | 2.24 µM (active) | 2.82 µM (active) | 3.16 µM (active) | 4.78 µM (active) | 3.16 µM (active) | 4.47 µM (active) | 3.55 µM (active) | 3.98 µM (active) | 2.24 µM (active)
22 | CCCCCCCCCCCCSCCOCCO | inactive | inactive | inactive | inactive | inactive | inactive | inactive | inactive | inactive | inactive
23 | CCOc1ccccc1OCCN[C@H](C)Cc1ccc(OC)c(S(N)(=O)=O)c1 | inactive | inactive | inactive | inactive | inactive | inactive | inactive | inactive | inactive | inactive

Row | Compound | Potency [1] | Potency [2] | Potency [3] | Potency [4] | Potency [5] | Potency [6] | Potency [7] | Potency [8] | Potency [9] | Potency [10]
24 | COc1ccc(-c2cc(C(F)F)nn2-c2ccc(S(N)(=O)=O)cc2)cc1F | inactive | inactive | inactive | inactive | inactive | inactive | inactive | inactive | inactive | inactive
25 | O=C1C(O)=C(O)C(=O)C(O)=C1O | inactive | inactive | inactive | inactive | inactive | inactive | inactive | inactive | inactive | inactive
26 | Cc1cc(C)cc(OCC2CNC(=O)O2)c1 (stereo not drawn) | inactive | inactive | inactive | inactive | inactive | inactive | inactive | inactive | inactive | inactive
27 | OC[C@H]1O[C@@H]2O[C@H]3[C@H](O)[C@@H](O)[C@@H](O[C@H]4[C@H](O)[C@@H](O)[C@@H](O[C@H]5[C@H](O)[C@@H](O)[C@@H](O[C@H]6[C@H](O)[C@@H](O)[C@@H](O[C@H]7[C@H](O)[C@@H](O)[C@@H](O[C@H]8[C@H](O)[C@@H](O)[C@@H](O[C@H]1[C@H](O)[C@H]2O)O[C@@H]8CO)O[C@@H]7CO)O[C@@H]6CO)O[C@@H]5CO)O[C@@H]4CO)O[C@@H]3CO | inactive | inactive | inactive | inactive | inactive | inactive | inactive | inactive | inactive | inactive
28 | O=C(O)CCC(=O)Nc1ccc(S(=O)(=O)Nc2nccs2)cc1 | inactive | inactive | inactive | inactive | inactive | inactive | inactive | inactive | inactive | inactive
29 | CCCCC(CC)COC(=O)/C=C/c1ccc(OC)cc1 (stereo not drawn) | inactive | inactive | inactive | inactive | inactive | inactive | inactive | inactive | inactive | inactive
30 | O=c1[nH]c(=O)n([C@H]2C[C@H](O)[C@@H](CO)O2)cc1F | inactive | inactive | inactive | inactive | inactive | inactive | inactive | inactive | inactive | inactive
31 | NC(N)=NCc1cccc(I)c1 | inactive | inactive | inactive | inactive | inactive | inactive | inactive | inactive | inactive | inactive
32 | CCOC(=O)[C@H](CCc1ccccc1)N[C@@H](C)C(=O)N1[C@H](C(=O)O)C[C@H]2CCCC[C@@H]21 | inactive | inactive | inactive | inactive | inactive | inactive | inactive | inactive | inactive | inactive
33 | CN(C)CCC[C@@]1(c2ccc(F)cc2)OCc2cc(C#N)ccc21 | inactive | inactive | inactive | inactive | inactive | inactive | inactive | inactive | inactive | 
34 | O=C(O)Cc1csc(-c2ccc(Cl)cc2)n1 | inactive | inactive | inactive | inactive | inactive | inactive | inactive | inactive | inactive | inactive
35 | C[C@@H](O)[C@H]1C(=O)N2C(C(=O)O)=C(S[C@@H]3CN[C@H](CNS(N)(=O)=O)C3)[C@H](C)[C@H]12 | inactive | inactive | inactive | inactive | inactive | inactive | inactive | inactive | inactive | inactive
36 | CCN(CC)CCNC(=O)COc1ccc(OC)cc1 | inactive | inactive | inactive | inactive | inactive | inactive | inactive | inactive | inactive | inactive
37 | CCCCN=C(N)N=C(N)N | inactive | inactive | inactive | inactive | inactive | inactive | inactive | inactive | inactive | inactive
38 | Oc1ccccc1C=NCc1ccccc1 | inactive | inactive | inactive | inactive | inactive | inactive | inactive | inactive | inactive | inactive
39 | CC(C)(C)NC[C@H](O)COc1cccc2c1CCCC2=O | inactive | inactive | inactive | inactive | inactive | inactive | inactive | inactive | inactive | inactive
40 | COc1ccc2c(c1)c1c3n2CCN(C)C3=NCC1 | inactive | inactive | inactive | inactive | inactive | inactive | inactive | inactive | inactive | inactive
41 | N#CCC(=O)NN | inactive | inactive | inactive | inactive | inactive | inactive | inactive | inactive | inactive | inactive
42 | Nc1ccc(S(=O)(=O)NCc2ccccc2)cc1 | inactive | inactive | inactive | inactive | inactive | inactive | inactive | inactive | inactive | inactive
43 | CCCCCCCCCCCCCC(=O)OC(C)C | inactive | inactive | inactive | inactive | inactive | inactive | inactive | inactive | inactive | inactive
44 | Nc1ccc(C(=O)NCC(=O)O)cc1 | inactive | inactive | inactive | inactive | inactive | inactive | inactive | inactive | inactive | inactive
45 | Cc1cccc(C)c1NC(=O)CN1CCCCCC1 | inactive | inactive | inactive | inactive | inactive | inactive | inactive | inactive | inactive | inactive
46 | NCCNC(=O)c1ccc(Cl)cn1 | inactive | inactive | inactive | inactive | inactive | inactive | inactive | inactive | inactive | inactive
